Measured values reported in PubChem BioAssay (NCATS).
Results filed as inconclusive are left out. A call without a number means that no potency is given here. Calls of active or inactive are those of the source. Calls follow the shape of the dose curve; as a rule, active = well fitted curve in the direction sought with a large enough effect; inconclusive = small, poorly fitted or top-dose-only effect, or another doubt; inactive = no such curve, though single readings can be large or run the other way.

What was measured:
[1] = biological target: alpha-glucosidase (Oryza sativa, rice) (UniProt Q653V4); assay: Counterscreen for Glucocerebrosidase Inhibitors: qHTS Assay for Rice alpha-Glucosidase at pH 5.0 (AID 997); details: rice alpha-glucosidase enzyme activity; series mostly up to 76.9 µM
How it was run: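 Rice alpha-glucosidase (4 nM final) with 400 uM 4-methylumbelliferyl-alpha-D-glucopyranoside in citrate buffer pH 5.0, 20 min at room temperature, stopped at pH 10; fluorescence 365/440 nm, compounds 0.7 nM–77 uM, AC50 from Hill fits.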

[2] = qHTS for differential inhibitors of proliferation of Plasmodium falciparum line GB4 (AID 1816); details: Potency: Plasmodium falciparum GB4 proliferation inhibition; series mostly up to 28.7 µM;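 also: parasite growth measured after 72 h incubation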; also: potency is read from the fitted curve at half-maximal effect

SMILES	outcome [1]	Potency [2]
OCc1ccc(-c2nn(Cc3ccccc3)c3ccccc23)o1	inactive	–
COc1cc2ncnc(Nc3cccc(Cl)c3)c2cc1OC	–	6.31 µM (active)
NC(=O)c1cccc(N)c1	–	inactive
